# In ChEMBL document CHEMBL4513216, “Probing the Open Global Health Chemical Diversity Library for Multistage-Active Starting Points for Next-Generation Antimalarials” (ACS Infect Dis, 2020):
# About 2,700 (4%) of roughly 68,000 compounds showed an effect of 50% or more. The sample holds strong results, similar compounds and a random draw of the others, so the mix is not that of the screen.
# Test system: Plasmodium berghei
# Experiment: Screen against P. berghei liver stage (PbLuc), transformed with Luciferase, at 2uM
# Assay type: functional, HepG2
# Conditions: tested at 2 uM
row,Compound,INHIBITION
1,O=C(c1ccco1)N1C2CCC(O)(CC2)C1CO (configuration not stated),3.38%
2,COCCc1noc(CNC(C)(CO)C2CCCCC2)n1 (configuration not stated),65.79%
3,CC(C)c1nn(C)c(N(C)C)c1CNCCC(=O)NC1CCCC1,-0.64%
4,Cn1cc(CN(CC2(O)CCNC2)C2CCCCC2)cn1 (configuration not stated),60.64%
5,CCCn1nc2c(cc1=O)CN(CC1CCCCO1)CC2 (configuration not stated),28.72%
6,Cc1ccc(S(=O)(=O)NCC(C)C#N)cc1Br (configuration not stated),4.88%
7,O=C(C1CCCOC1)N1CCCCc2ccccc21 (configuration not stated),16.09%
8,Cc1cnc2n(c1=O)CC(C(=O)NCc1ccccc1Cl)CS2 (configuration not stated),39.58%
9,CC(C)CN1CCCC1c1ccc(C(=O)Nc2cn(C)nn2)s1 (configuration not stated),-28.11%
10,Cc1ccc(C(=O)N2C[C@@H](NS(C)(=O)=O)[C@H](C(C)C)C2)cc1O,51.72%
11,CCS(=O)(=O)c1cccc(C(=O)Nc2cccc3c2C(=O)N(C)C3=O)c1,13.01%
12,Cc1cc(C)n(CC2CCCCN2CC(=O)NC2CCOCC2)n1 (configuration not stated),27.5%
13,COCc1ncn2c1CN(C(=O)c1cccc3cccnc13)CC2,29.3%
14,COc1ccccc1CCN1CCCC(CN(C)Cc2cc(C)n[nH]2)C1 (configuration not stated),-24.74%
15,Cc1ccc(S(=O)(=O)NC(=O)C2(c3ccccc3)CCC2)c(C)c1,53.81%
16,C1CCC(CN2Cc3nnn(CC4CC4)c3C(COCC3CC3)C2)C1 (configuration not stated),-6.19%
17,CCN(C)C(=O)c1cc(-c2ccn(C(C)C)n2)n2ccccc12,-8.84%
18,COc1ncc(C(=O)N2CCC3(CC2)C(=O)Nc2ccccc23)cn1,50.32%
19,O=C(CCN1CCC(C(=O)c2cc(F)ccc2F)CC1)NC1CC1,34.93%
20,COCCN(Cc1nccs1)C(=O)c1cc(-c2ccc(C)s2)n[nH]1,31.51%
21,CC(NCc1cccc(COC2CCCC2)c1)c1cnn(C)c1 (configuration not stated),12.83%
22,CCOC(C)C(=O)NS(=O)(=O)c1cccc2cc(C)cnc12 (configuration not stated),9.27%

row,Compound,INHIBITION
1,CN(C)CC(=O)N1CCOCC(Cc2ccccn2)C1 (configuration not stated),54.44%
2,COc1ccc(C2(C(=O)N3CC(c4cccnc4)C3)CC2(C)C)cc1 (configuration not stated),60.13%
3,CCn1c(C)nnc1CN(C)C1CCN(CCn2cccn2)C1 (configuration not stated),-53.72%
4,c1ccc(Cc2noc(CN3CCOC(Cn4cccn4)C3)n2)cc1 (configuration not stated),-0.6%
5,O=C(NC1CCN(c2cccc(OC(F)(F)F)c2)C1=O)C1CC1 (configuration not stated),-0.13%
6,Cc1cc(C(=O)NCc2cccnc2OC(C)C)no1,51.19%
7,CCc1noc(CN(CC(=O)N2CCCCC2)c2ccc(C)cc2)n1,38.67%
8,CC(C)(C)n1ncc2c1NC(=O)CC2c1cccc(O)c1 (configuration not stated),31.54%
9,COc1cccc(-c2ncc(CN3C[C@H]4CC[C@@H](C3)N(C)C4=O)s2)c1,38.87%
10,COCc1nnc(C(=O)N2CCC(N3CCCCC3)CC2)o1,57.89%
11,CC(C)N(C)S(=O)(=O)c1ccc2c(c1)CCN(C(=O)c1cscn1)C2,-68.29%
12,Fc1ccc(CN2CCC3(CC2)CCN(c2ncccn2)CC3)cc1,26.94%
13,Cc1ncncc1-c1ccnc(N(C)C)n1,22.5%
14,Nc1nnc(SCc2cc(=O)n3c4c(sc3n2)CCCC4)[nH]1,-0.04%
15,Cc1nnsc1C(=O)NCCn1ccc(-c2ccncc2)n1,-34.54%
16,NC(=O)c1ccc(CN2CCC(N3CCCC3)CC2)cc1,-29.69%
17,O=C1CN(C(=O)CNC(CC(F)(F)F)c2ccc(F)cc2)CCN1 (configuration not stated),7.05%
18,CCN1C(=O)CCCC12CCCN(C(=O)c1occc1C)C2 (configuration not stated),46.87%
19,CCCN1CCCC2(CCN(S(=O)(=O)c3cccnc3)C2)C1=O (configuration not stated),11.9%
20,CCCC(=O)N1CCOC2(COCCN(CC(=O)NC)C2)C1 (configuration not stated),43.03%
21,CCN(CC)C(=O)c1ccc(Cl)c(NC(=O)c2cnc(C)cn2)c1,20.71%
22,CCn1cnnc1CNC(=O)N1CCOCC1,27.31%

row,Compound,INHIBITION
1,Cc1cc(C)c(CNC(=O)NCc2nnc3n2CCCC3)c(=O)[nH]1,-47.98%
2,COc1ccc(CN2C[C@@H]3COC[C@@H](N4CCN(C)CC4)[C@@H]3C2)cc1,-54.53%
3,Cc1ccc2c(c1)C(=O)NCC1(CCN(C(=O)c3cnccn3)CC1)O2,64.07%
4,COCCOc1ccccc1C(=O)N1CCCCC1c1nccs1 (configuration not stated),45.75%
5,CNS(=O)(=O)c1cc(C(=O)N(C)Cc2sccc2C)c(C)o1,10.48%
6,Cc1cnc(C)c(N2C[C@H]3OC(=O)N(C4CCCC4)[C@H]3C2)n1,12.59%
7,Cc1ccc(C(=O)CCC(=O)N2CCC(c3nncn3C)CC2)cc1,54.85%
8,Cc1ncccc1OC1(C(=O)NCCc2ccccn2)CCNCC1,17.94%
9,Cc1nc[nH]c1C(=O)N1CCC2(CN(C)C(=O)O2)C1 (configuration not stated),36.22%
10,FC(F)(F)c1cccc(N2CCC(NCc3cccnc3)CC2)c1,47.23%
11,COc1ccc(CS(=O)(=O)CC(=O)NCC2CC2)cc1F,29.89%
12,CCc1cnc(CN(C(C)=O)C2CCN(CCc3cccs3)C2)o1 (configuration not stated),-9.66%
13,CCC(=O)NCCc1cc(N2CCN(C(C)=O)CC2)nc(C2CC2)n1,-28.81%
14,Cc1ccc(OCC2CCCN(Cc3ccc(CO)o3)C2)cc1 (configuration not stated),69.67%
15,COC(=O)c1cccc2nc([C@H]3CCN(C4CCN(C)CC4)C3)oc12,21.06%
16,CN(CCn1ccnc1-c1ccccn1)S(C)(=O)=O,35.52%
17,O=C(O)C(c1ccc2c(c1)OCO2)N1CCCCCC1 (configuration not stated),59.48%
18,CCN(CC1CCOC1)C(=O)Nc1ccc(N2CCOCC2)nc1 (configuration not stated),-25.45%
19,O=C1CSC(c2ccncc2)c2c[nH]nc2N1 (configuration not stated),76.13%
20,Brc1csc(CNCc2nnc3n2CCC3)c1,26.81%
21,Cc1cc(=O)c2cc(F)ccc2n1CC(=O)O,-30.92%
22,CNS(=O)(=O)c1ccc(CN2CCN3CCNC(=O)C3C2)cc1 (configuration not stated),-43.5%

row,Compound,INHIBITION
1,Cc1cc(Br)c(O)c(-c2nc(N3CCCCC3)sc2C)c1,14.95%
2,CC(=O)N1CCN(Cc2csc(-c3cnn(C)c3)n2)CC1,-6.3%
3,O=C(c1ccccc1-c1nc[nH]n1)N1CCOC(C(F)(F)F)C1 (configuration not stated),-99.7%
4,O=c1[nH]c2ccccc2c2c1CCO2,-66.7%
5,COC(=O)C(C)(C)NC(=O)C1CC(=O)N(CC(C)C)C1 (configuration not stated),49.16%
6,CN(CCc1cccs1)C(=O)Nc1ccc2c(c1)C(=O)N(C)CC2,5.28%
7,COC1CCN(c2ccc(NC(=O)C3CC3)cc2C(F)(F)F)CC1,-1.71%
8,CCc1n[nH]c(C2CN(CC(=O)NCCc3ccsc3)CCO2)n1 (configuration not stated),12.46%
9,O=C1CC(c2ccccc2)c2sc(C(=O)O)c(-c3ccccc3)c2N1 (configuration not stated),4.74%
10,CC(C)NS(=O)(=O)c1cc(C(=O)O)cc(-c2ccc(CN(C)C)cc2)c1,15.42%
11,CC(C)c1nn(C)c(N(C)C)c1CNCc1ccc2c(c1)OCO2,-41.21%
12,O=C(CCc1cccc(Cl)c1Cl)N1CCOCC1c1ncon1 (configuration not stated),58.52%
13,O=c1c(NCc2ccncc2)c(NCC(O)CN2CCOCC2)c1=O (configuration not stated),1.08%
14,CC(C)[C@@H](CO)Nc1cc(-c2cn[nH]c2)ncn1,21.81%
15,Cc1nn(C)cc1S(=O)(=O)N[C@@H]1CCC[C@@H](n2ccnc2)[C@@H]1O,45.48%
16,CCc1ccc(CN2CCc3ncnc(N4CCOCC4)c3CC2)o1,-21.37%
17,c1cncc(-c2ccnn2CN2CCOCC2)c1,-31.15%
18,Cc1cc2c(N3CCCC(OCc4cccnc4)C3)ncnc2s1 (configuration not stated),3.62%
19,Cc1nnc(NC(=O)NCc2ccnc(N(C)C)c2)s1,29.71%
20,O=C(NCCn1ccnc1)N1CCN(Cc2cccnc2)CC1,58.96%
21,Cc1cc(-c2nccn2CCN2CCCCC2CO)oc1C (configuration not stated),47.04%
22,Cc1ccc(Cn2nc(C)c3c(C(=O)O)c(Cl)c(C4CC4)nc32)cc1,26.11%

row,Compound,INHIBITION
1,Cc1ccc(C(=O)NCC(O)c2ccc(Cl)s2)c(=O)[nH]1 (configuration not stated),10.05%
2,COCCn1ccnc1C1CCCN(C(=O)CSc2nnc(C)o2)C1 (configuration not stated),-7.17%
3,Cc1ccccc1CSCCn1nc2ccccn2c1=O,6.3%
4,Cc1ccc(C)n1-c1c(C(=O)NCC(C)N(C)C)cnn1C (configuration not stated),28.5%
5,Cn1cnc(S(=O)(=O)NCC2(O)CCOc3ccccc32)c1 (configuration not stated),45.19%
6,N#Cc1c(N2CCCN(C3CCOCC3)CC2)nc2ccccn12,14.2%
7,CN(C)CCCNC(=O)c1ccnc(OCc2ccccc2)c1,52.85%
8,c1cncc(-c2noc(C3CN(Cc4cccs4)C3)n2)c1,51.71%
9,O=C1Nc2ccccc2CNC12CCN(CC1CCNC1)CC2 (configuration not stated),21.69%
10,O=C(COc1coc(CN2CCOCC2)cc1=O)Nc1ccccc1F,64.35%
11,O=C(COCc1ccccc1)N1CCCC(n2cncn2)C1 (configuration not stated),24.15%
12,c1ncn(Cc2nnc(C3CCN(C4CCOCC4)CC3)n2C2CC2)n1,-33.43%
13,CCOc1ccccc1C(CC(=O)Nc1nc(C)cs1)NC(C)=O (configuration not stated),67.59%
14,O=C(NC1CC1)[C@@]12CCO[C@@H]1CCN(Cc1ccc3c(c1)OCO3)C2,-14.64%
15,CC(c1ccc(-c2cnc(N)nc2)cc1)N1CCOCC1 (configuration not stated),41.78%
16,NC1CCc2c(ccc(=O)n2Cc2ccncc2)C1 (configuration not stated),55.11%
17,Cc1nn(C)c(C)c1-c1cnc(C2CCCN(S(C)(=O)=O)C2)cn1 (configuration not stated),51.15%
18,c1ccc(-c2noc(CN3CCOC(Cn4cccn4)C3)n2)nc1 (configuration not stated),23.71%
19,CNC(=O)C1(CCCc2ccncc2)CCCN1 (configuration not stated),-0.51%
